In the library only some 3.4% were active in any assay of this set; here they are far more common.
PLCb3 inh – human PLC-beta3 inhibitors, primary screen, biochemical, fluorescence | 1-phosphatidylinositol 4,5-bisphosphate phosphodiesterase beta-3 (Homo sapiens), Q01970 | Purified PLC-beta3, fluorogenic substrate | inhibition, % at 12.2 µM | 0.18% of 370,000 active | AID 720704, 2013; in the data active = inhibition above about 11%
PLC-gamma1 inh – PLC-gamma1 enzyme inhibitors, primary screen, biochemical, fluorescence, purified enzyme. 0.84% of 370,000 active. fluorogenic substrate. inhibition, % at 12.2 µM
ADAM10 inh – human ADAM10 inhibitors, primary screen, biochemical, QFRET, HTS; Disintegrin and metalloproteinase domain-containing protein 10 (Homo sapiens), O14672; recombinant ADAM10, EDANS/DABCYL FRET peptide cleavage, 3 h; inhibition, % at 7 µM; 0.62% of 370,000 active; AID 720582, 2013;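 active = inhibition above a per-campaign cutoff equal to the mean of compounds falling between control-based bounds plus 3 SD, cut at about 20% in these data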
sPLA2-III inh – human group III sPLA2 inhibitors, primary screen, biochemical, QFRET, BODIPY PC-A2 liposome substrate; Group 3 secretory phospholipase A2 (Homo sapiens), Q9NZ20; QFRET BODIPY PC-A2 liposome hydrolysis, fluorescence; inhibition, % at 12.2 µM; 0.56% of 370,000 active;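 active = inhibition above mean plus 3 SD of compounds lying within the high and low control bounds, cut at about 19% in these data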
Target sequence (Q9NZ20 whole entry, looked up): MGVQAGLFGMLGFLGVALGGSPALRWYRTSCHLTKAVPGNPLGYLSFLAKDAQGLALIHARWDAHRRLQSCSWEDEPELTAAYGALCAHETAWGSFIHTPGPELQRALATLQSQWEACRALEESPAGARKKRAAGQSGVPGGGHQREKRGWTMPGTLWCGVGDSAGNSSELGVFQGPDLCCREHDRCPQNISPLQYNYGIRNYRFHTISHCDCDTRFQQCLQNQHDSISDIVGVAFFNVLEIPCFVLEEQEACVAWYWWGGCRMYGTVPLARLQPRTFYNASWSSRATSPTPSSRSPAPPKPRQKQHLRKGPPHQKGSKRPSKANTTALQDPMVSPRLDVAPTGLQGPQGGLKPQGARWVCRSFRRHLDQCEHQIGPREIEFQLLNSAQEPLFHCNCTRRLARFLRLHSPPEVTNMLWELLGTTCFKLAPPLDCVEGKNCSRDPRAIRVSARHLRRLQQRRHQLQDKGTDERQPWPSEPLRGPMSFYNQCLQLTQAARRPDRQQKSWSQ
ADAM17 inh – ADAM17 inhibitors, primary screen, biochemical, QFRET; Disintegrin and metalloproteinase domain-containing protein 17 (Homo sapiens), P78536; recombinant ADAM17, EDANS/DABCYL FRET peptide cleavage; inhibition, % at 6.95 µM; 0.83% of 370,000 active;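 active = inhibition above the mean of compounds lying between control limits plus 3 SD, set per campaign, cut at about 8.5% in these data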
proKLK7 act – proKLK7 zymogen activators, primary screen, biochemical, fluorescence intensity. Kallikrein-7 (Homo sapiens), P49862. activation, % at 7 µM. 0.9% of 370,000 active. purified proKLK7, EDANS-DABCYL substrate fluorescence; 100% is mature enzyme control, 0% vehicle;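 active = activation above the mean of all tested compounds plus 3 SD, computed per campaign excluding outliers beyond control limits, cut at about 13% in these data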
ADAM10 confirm – human ADAM10 inhibitors, confirmation, biochemical, QFRET, triplicate. shares compounds with ADAM10 inh. ADAM10 QFRET peptide cleavage, EDANS fluorescence. inhibition, % at 6.95 µM. 1% of 2,100 active. AID 743208, 2013;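 active = inhibition above about 20% chosen separately for each screening run, limit read from the data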
ADAM17 ctr – ADAM17 inhibitors, counter-screen for ADAM10 exosite inhibitor project, biochemical, QFRET, high throughput; shares compounds with ADAM10 inh; ADAM17 QFRET peptide cleavage, EDANS fluorescence; inhibition, % at 6.95 µM; 0.5% of 2,100 active; AID 743214, 2013;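 active = mean triplicate inhibition above the solvent-only control wells' mean plus 3 SD, cut at about 12% in these data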
ADAM10 ctr – ADAM10 inhibitors, counter-screen for ADAM17 exosite inhibitor project, biochemical, FRET, human ADAM10. shares compounds with ADAM17 inh. recombinant ADAM10, EDANS/DABCYL FRET peptide cleavage, 3 h. inhibition, % at 6.95 µM. 47% of 2,900 active. AID 743256, 2014;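 active = mean inhibition over the triplicate runs exceeds the activity threshold set in the earlier primary screen, cut at about 20% in these data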
ADAM17 confirm – ADAM17 inhibitors, hit retest, confirmation, biochemical, QFRET peptide cleavage; shares compounds with ADAM17 inh; recombinant ADAM17, EDANS/DABCYL QFRET peptide cleavage; inhibition, % at 6.95 µM; 65% of 2,900 active; AID 743257, 2014;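 active = mean inhibition across replicates above the hit cutoff set in the primary screen, cut at about 8.5% in these data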
PLCg1 ctr – PLC-gamma1 enzyme inhibitors, counter-screen for PLC-beta3 inhibitor project, biochemical, fluorescence. shares compounds with PLC-gamma1 inh. purified PLC-gamma1, fluorogenic substrate. inhibition, % at 12.3 µM. 3.1% of 3,300 active
PLCb3 confirm – PLC-beta3 inhibitor confirmation, biochemical, fluorescence, purified enzyme | shares compounds with PLC-gamma1 inh | fluorogenic substrate fluorescence | inhibition, % at 12.3 µM | 1% of 3,300 active; in the data active = inhibition above about 11%
Large screens that a line does not name were inactive (follow-up assays come after a bar, where shown). Rule as the data show it, unless noted: active = inhibition above about 9.5%; inactive = the rest.

O=S(Cc1cc(Oc2ccccc2)nc(-c2ccccc2)n1)c1ccccc1 (stereo unspecified)	PLC-gamma1 inh 13, ADAM10 inh 26, ADAM17 inh 11 | ADAM10 confirm inactive | ADAM17 ctr inactive | ADAM10 ctr inactive | ADAM17 confirm inactive | PLCg1 ctr inactive | PLCb3 confirm inactive
CCN(CC)S(=O)(=O)c1ccc(NC(=O)COC(=O)CCc2cc(OC)c(OC)c(OC)c2)cc1	PLCb3 inh 11, ADAM10 inh 28, ADAM17 inh 11 | ADAM10 confirm inactive | ADAM17 ctr inactive | ADAM10 ctr inactive | ADAM17 confirm inactive | PLCg1 ctr inactive | PLCb3 confirm inactive
Cc1ccnc(NC(c2ccccc2)c2ccc3cccnc3c2O)c1 (stereo unspecified)	none
COc1cc(C(=O)NCC(C)(C)CNC(=O)c2cc(OC)c(OC)c(OC)c2)cc(OC)c1OC	none
O=C(COCC(=O)N1CCOCC1)N1CCOCC1	none
CCCCCCCCN1C(=O)[C@@H](CC(=O)NCc2ccccc2)C[C@@]2(C(=O)OC)C1=C[C@H](C(C)C)O[C@@H]2C1CC1	none
COc1ccc(NC(=O)c2cc(-c3cc(Cl)ccc3OC)n[nH]2)c(OC)c1	PLC-gamma1 inh 12, ADAM10 inh 29, ADAM17 inh 13 | ADAM10 confirm inactive | ADAM17 ctr inactive | ADAM10 ctr 35 | ADAM17 confirm 18 | PLCg1 ctr inactive | PLCb3 confirm inactive
CC1CCCN(S(=O)(=O)c2ccc(NC(=O)CN3CCCCC3)cc2)C1 (stereo unspecified)	none
CC(C)(C)c1ccc(/C=N/OCC(=O)NCc2ccc(F)cc2)cc1	PLC-gamma1 inh 13, ADAM10 inh 28, ADAM17 inh 13 | ADAM10 confirm inactive | ADAM17 ctr inactive | ADAM10 ctr 22 | ADAM17 confirm 11 | PLCg1 ctr inactive | PLCb3 confirm inactive
Cc1ccc(C2C3CN(C(C)C)CC=C3C(C#N)=C(N)C2(C#N)C#N)cc1 (stereo unspecified)	none
CN1C(=O)c2cc(NC(=O)Nc3ccccc3F)ccc2OC[C@H]2O[C@@H](CC(=O)NCc3ccc(-c4ccccc4)cc3)CC[C@@H]21	PLC-gamma1 inh 12, ADAM10 inh 30 | ADAM10 confirm 22 | ADAM17 ctr inactive | PLCg1 ctr 13 | PLCb3 confirm 12
Cc1cccc(Oc2cc(NC(=O)Cn3cnc([N+](=O)[O-])n3)cc([N+](=O)[O-])c2)c1	PLC-gamma1 inh 11, ADAM10 inh 28 | ADAM10 confirm inactive | ADAM17 ctr inactive | PLCg1 ctr inactive | PLCb3 confirm inactive
Cc1cccc(NC(=O)Cn2c(=O)n(CCc3c[nH]c4ccccc34)c(=O)c3cccnc32)c1	PLC-gamma1 inh 11, ADAM10 inh 20, ADAM17 inh 10 | ADAM10 confirm inactive | ADAM17 ctr inactive | ADAM10 ctr 27 | ADAM17 confirm 17 | PLCg1 ctr inactive | PLCb3 confirm inactive
COc1ccccc1N(Cc1cc(=O)[nH]c2ccccc12)C(=O)C(C)C	none
CN(Cc1ccccc1)C(=O)Cn1nnc(-c2ccccc2)c1COc1ccc2ccccc2c1	PLC-gamma1 inh 11, ADAM10 inh 34, ADAM17 inh 20 | ADAM10 confirm inactive | ADAM17 ctr inactive | ADAM10 ctr 25 | ADAM17 confirm 16 | PLCg1 ctr inactive | PLCb3 confirm inactive
COc1cc(O)ccc1/C=N/NC(=O)c1ccc([N+](=O)[O-])cc1	none
COc1ccc(NS(=O)(=O)c2ccc(NC(=S)NC(=O)C(C)C)cc2)cc1	PLC-gamma1 inh 11, ADAM10 inh 30, ADAM17 inh 12 | ADAM10 confirm inactive | ADAM17 ctr inactive | ADAM10 ctr inactive | ADAM17 confirm 9.1 | PLCg1 ctr inactive | PLCb3 confirm inactive
Oc1ccc(-c2nc3ccccc3s2)cc1	none
Cc1ccccc1NC(=S)NCCC(c1ccccc1)c1ccccc1	PLC-gamma1 inh 10, ADAM10 inh 37, ADAM17 inh 16 | ADAM10 confirm inactive | ADAM17 ctr inactive | ADAM10 ctr inactive | ADAM17 confirm inactive | PLCg1 ctr inactive | PLCb3 confirm inactive
COc1cccc(CNn2c(-c3cccc(C)c3)nc3ccccc3c2=O)c1	PLCb3 inh 11, ADAM10 inh 27 | ADAM10 confirm inactive | ADAM17 ctr inactive | PLCg1 ctr inactive | PLCb3 confirm inactive
O=S(=O)(c1ccccc1)N(CC(F)(F)F)c1ccc(C(O)(C(F)(F)F)C(F)(F)F)cc1	PLC-gamma1 inh 12, ADAM10 inh 49, ADAM17 inh 22 | ADAM10 confirm inactive | ADAM17 ctr inactive | ADAM10 ctr 37 | ADAM17 confirm 22 | PLCg1 ctr inactive | PLCb3 confirm inactive
Cc1ccccc1-c1ccc2c(c1)[C@@H]1C[C@H](N(C)C(=O)Nc3ccccc3)[C@H]([C@H](C)O)CN1CC2	none
CCc1c(C)nn(C(=O)/C(C#N)=C\N(C)C)c1C	none

High-throughput results: PubChem, The Scripps Research Institute Molecular Screening Center
